Holding throughout (type): functional
Experiment [1] has as its system Plasmodium falciparum. The experiment in a line: GSK_TCMDC: Inhibition of Plasmodium falciparum 3D7 in whole red blood cells, using parasite LDH activity as an index of growth. Test compounds present at 2uM.
Experiment [2] relates to Plasmodium falciparum. The experiment in a line: GSK_TCMDC: Inhibition of Plasmodium falciparum Dd2 in whole red blood cells, using parasite LDH activity as an index of growth. Test compounds present at 2uM.
Another experiment deals with HepG2. Briefly: GSK_TCMDC: Percent inhibition of human HepG2 cell line. Test compounds present at 10uM.

The source of these data is ChEMBL document CHEMBL1157539, “Thousands of chemical starting points for antimalarial lead identification” (Nature, 2010).

Molecules are shown by their SMILES.

What is called Inhibition is how much of the control response was suppressed. A lower Inhibition goes with a response near the control. On to `CN(CCCNCc1ccc2ccccc2c1)CCCNCc1ccc2ccccc2c1.Cl`, for which the results for the Inhibition in the experiment with Plasmodium falciparum [1], in the experiment with Plasmodium falciparum [2] and in the experiment on HepG2 were 100%, 79% and 100%, respectively.

Regarding `CCn1ncc(Cl)c1CN(C)S(=O)(=O)c1ccc(Br)cc1`, the Inhibition with Plasmodium falciparum [1] is 90%; with Plasmodium falciparum [2], 70%; with HepG2, 9%.

As to `COc1ccc(C2CC(c3cccs3)=NN2C(=O)COc2cccc3c2CCCC3O)cc1OC` (stereo unspecified), the Inhibition was 93% in the experiment with Plasmodium falciparum [1], 62% in the experiment on Plasmodium falciparum [2] and 5% with HepG2.

`CC(C)CC(NC(=O)c1cccc(OCCN2CCOCC2)c1)C(=O)NC(/C=N/NC(=O)c1ccccc1)CCc1ccccc1` (stereo unspecified): the Inhibition in the experiment on Plasmodium falciparum [1] was determined as 96%; in the experiment with Plasmodium falciparum [2], 88%; in the experiment with HepG2, 0%.

Regarding `Cc1ccc(CNC(=O)[C@H](CCCN)Nc2cc(C)nc(NCC3CCCCC3)n2)cc1.O=C(O)C(F)(F)F`, the Inhibition in the experiment on Plasmodium falciparum [1] is recorded as 90%; with Plasmodium falciparum [2] it was 0%; in the experiment on HepG2, 1%.

As for `COc1cccc(CNC(=O)c2ccnc(-c3ccc(CNCCOc4ccccc4)cc3)c2)c1.O=C(O)C(F)(F)F`, the Inhibition in the experiment on Plasmodium falciparum [1] was 83%; in the experiment with Plasmodium falciparum [2], 10%; in the experiment with HepG2 it was 23%.

With `Cc1nc2ccccc2n1C1CC2CCC(C1)N2CCCC1(c2ccccc2)CCN(C(=O)OCc2ccccc2)CC1.O=CO` (stereo unspecified), the results for the Inhibition in the experiment with Plasmodium falciparum [1], in the experiment on Plasmodium falciparum [2] and with HepG2 were 90%, 29% and 46%, respectively.

With `CC(C)CCN1CCCN(Cc2ccc(C(=O)Nc3ccc(F)c(F)c3)cc2)CC1.O=C(O)C(F)(F)F`, the results for the Inhibition with Plasmodium falciparum [1], in the experiment with Plasmodium falciparum [2] and in the experiment with HepG2 were 88%, 27% and 36%, respectively.

For `CC1CN(Cc2cccc(-c3ccc(-c4nc5ccccc5[nH]4)cc3)c2)CC(C)O1.O=C(O)C(F)(F)F` (stereo unspecified), the Inhibition in the experiment on Plasmodium falciparum [1] was 90%; in the experiment on Plasmodium falciparum [2], 88%; in the experiment with HepG2, 37%.

As for `CCOC(=O)/C(=N\OC(C(=O)OC(C)(C)C)c1ccccc1)c1csc(NC(c2ccccc2)(c2ccccc2)c2ccccc2)n1` (stereo unspecified), the Inhibition with Plasmodium falciparum [1] is 89%; with Plasmodium falciparum [2] it was 68%; with HepG2 it was 14%.

For `CN(C)c1ccc2c(c1)Sc1cc(N(C)C)ccc1N2C(=O)c1cccc(C(=O)O)c1`, the figures for the Inhibition with Plasmodium falciparum [1], in the experiment on Plasmodium falciparum [2] and in the experiment with HepG2 were 99%, 73% and 8%, respectively.

Consider `Cl.Oc1cccc(Nc2ccnc3cc(-c4ccccn4)ccc23)c1`, for which the results for the Inhibition with Plasmodium falciparum [1], with Plasmodium falciparum [2] and in the experiment on HepG2 were 96%, 98% and 24%, respectively.

For the compound `COc1ccc2c(=NN=Cc3ccccc3F)cc(C)[nH]c2c1`, the Inhibition in the experiment with Plasmodium falciparum [1] is listed as 90%; in the experiment on Plasmodium falciparum [2] it was 12%; with HepG2 it was 4%.

On to `Cc1cc(-c2nc3ccc(C(=O)NCc4ccccc4)cc3n2C2CCN(C(=O)c3ccc(-c4ccccc4)cc3)CC2)ccn1`, for which the Inhibition with Plasmodium falciparum [1] stood at 95%; with Plasmodium falciparum [2] it was 97%; with HepG2, 36%.

In the case of `Cc1cccc2nc(-c3cccc(-c4ccc(NC(=O)Nc5ccc(Cl)c(Cl)c5)cc4)c3)[nH]c12`, the figures for the Inhibition in the experiment on Plasmodium falciparum [1], in the experiment on Plasmodium falciparum [2] and in the experiment on HepG2 were 100%, 83% and 53%, respectively.

As to `COc1ccccc1CCNc1nc(C)cc(N[C@@H](CC(C)C)C(=O)NCCc2ccccc2)n1.O=C(O)C(F)(F)F`, the Inhibition with Plasmodium falciparum [1] was 97%; in the experiment with Plasmodium falciparum [2], 81%; with HepG2, 12%.

Consider `CCCCCC(C)c1cc(O)c2c(c1)OC(C)(C)C=C2C1=CCN(Cc2ccccc2)CC1` (stereo unspecified), for which the Inhibition was 96% in the experiment on Plasmodium falciparum [1], 96% in the experiment on Plasmodium falciparum [2] and 13% with HepG2.

For the compound `O=c1cc(NCCCNCc2cc(F)cc(C(F)(F)F)c2)[nH]c2ccccc12`, the Inhibition in the experiment with Plasmodium falciparum [1] turned out to be 92%; with Plasmodium falciparum [2], 15%; in the experiment on HepG2, 0%.

On to `Cc1ccc(NS(=O)(=O)c2ccc(-c3ccccc3)cc2)c(Cn2cnc(N3CCCNCC3)cc2=O)c1.O=C(O)C(F)(F)F`, for which the Inhibition with Plasmodium falciparum [1] stood at 87%; with Plasmodium falciparum [2], 33%; in the experiment on HepG2, 10%.

With `c1ccc(COc2ccc(C3CCCCC3)cc2)nc1`, the values for the Inhibition in the experiment on Plasmodium falciparum [1], in the experiment with Plasmodium falciparum [2] and in the experiment on HepG2 were 99%, 1% and 0%, respectively.

Turning to `CCOc1ccc(C=CC(=O)Nc2ccc3nc(N4CCN(C)CC4)cc(C)c3c2)cc1OC`, the figures for the Inhibition with Plasmodium falciparum [1], in the experiment on Plasmodium falciparum [2] and in the experiment on HepG2 were 100%, 70% and 0%, respectively.

For the compound `COc1cc(NC(=O)c2ccc3c(=O)n(Cc4ccccc4)c(=S)[nH]c3c2)cc(OC)c1OC`, the figures for the Inhibition in the experiment on Plasmodium falciparum [1], in the experiment with Plasmodium falciparum [2] and with HepG2 were 94%, 47% and 6%, respectively.

Consider `c1ccc2[nH]c(-c3ccc(-c4ccc(CN5CCCCC5)cc4)s3)nc2c1`, for which the Inhibition in the experiment on Plasmodium falciparum [1] worked out at 100%; in the experiment on Plasmodium falciparum [2], 69%; in the experiment with HepG2 it was 41%.

For the compound `Cc1cc(CN2CC[C@H](NC(=O)c3ccc(Cl)c(Cl)c3)C2)ccc1OCCCN(C)C.O=C(O)C(F)(F)F`, the Inhibition with Plasmodium falciparum [1] worked out at 99%; in the experiment on Plasmodium falciparum [2] it was 35%; in the experiment with HepG2, 41%.

As to `CS(=O)(=O)CCNCc1nc(-c2ccc3c(Nc4ccc(Cl)cc4F)ccnc3c2)cs1`, the figures for the Inhibition in the experiment on Plasmodium falciparum [1], in the experiment with Plasmodium falciparum [2] and in the experiment with HepG2 were 88%, 28% and 19%, respectively.

Regarding `CC(=O)N[C@H](C(=O)Nc1ccc(-c2ccc(-c3nc4cc(C(F)(F)F)ccc4[nH]3)cc2)cc1)C(C)C`, the Inhibition in the experiment with Plasmodium falciparum [1] is 88%; with Plasmodium falciparum [2], 76%; in the experiment on HepG2, 24%.

For the compound `FC(F)(F)c1ccc2[nH]c(-c3ccc(-c4cccc(CNCCc5cccnc5)c4)s3)nc2c1.O=C(O)C(F)(F)F`, the Inhibition with Plasmodium falciparum [1] was 100%; in the experiment on Plasmodium falciparum [2] it was 98%; in the experiment with HepG2, 26%.
